According to PubChem BioAssay (Tox21):
Where “and” joins values, the source holds several entries; their conditions need not be identical. Equal values may be shown once. Inconclusive results are not listed. Some compounds were tested as several samples or in several runs, with calls that do not always agree. Calls of active or inactive are those of the source. Unless noted, calls follow the shape of the full dose curve.

What was measured:
[1] = Nuclear factor erythroid 2-related factor 2/antioxidant responsive element (Nrf2/ARE) small molecule agonists: qHTS cell viability counter screen in human keratinocytes (AID 1919968; active = well fitted curve in the direction sought with a large enough effect in the repeat runs; an effect the other way counts as inactive or inconclusive; also: nearly all actives have a fitted effect of over 55% in size; also: potency is read from the fitted curve at half-maximal effect)
Summary of the method: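 Cells of the KeratinoSens line were plated at 1,500 per well and left for 5 h before compound transfer from DMSO stocks. After a 23 h incubation (37 C, 5% CO2), CellTiter-Fluor was added. Signal was taken as fluorescence intensity 1 h later.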

[2] = Nuclear factor erythroid 2-related factor 2/antioxidant responsive element (Nrf2/ARE) small molecule agonists: luciferase reporter gene qHTS assay in human keratinocytes (AID 1919969); also: nearly all actives have a fitted effect of over 35% in size; also: potency is read from the fitted curve at half-maximal effect
[3] = target: KiSS-1 receptor (Homo sapiens) (UniProt Q969F8); experiment: Human kisspeptin (KISS1R) small molecule agonists, calcium flux assay in KISS1R-HEK293 cells (AID 1920064; active = well fitted curve in the direction sought with a large enough effect in the repeat runs; an effect the other way counts as inactive or inconclusive)
Summary of the method: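 Cell line: HEK293, stable human KISS1R. Dye loading 1 h at 37 C after 18 h culture. Read: kinetic fluorescence, 480/540 nm, 3 min at 1 s intervals.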

[4] = G protein-coupled receptor (GPCR) small molecule agonists, calcium flux assay: HEK293 wild type cell line counter screen (AID 1920065)
Summary of the method: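 Tox21 10K compounds, 15 concentrations each in triplicate, pin-transferred in DMSO onto dye-loaded cells; kinetic read at 480/540 nm for 3 min, 1 s intervals.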

[5] = p53 small molecule agonists, cell-based qHTS assay with human liver microsomes (AID 1963577);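 also: p53 response element beta-lactamase reporter cells with liver microsomes plus NADPH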
Summary of the method: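 Metabolically competent format: test substances, human liver microsomes and NADPH (both 0.5 mg/mL final) incubated with p53RE-bla cells 16 h at 37 C. Beta-lactamase reporter signal then quantified by fluorescence.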

[6] = p53 small molecule agonists, cell-based qHTS assay with rat liver microsomes (AID 1963578)
Summary of the method: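 Each plate received p53RE-bla cells, then compound, then rat liver microsomes and NADPH (both 0.5 mg/mL final). Plates were held 16 h at 37 C, and beta-lactamase activity was detected with LiveBLAzer over 2 h.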

[7] = p53 small molecule agonists, cell-based qHTS assay with human liver microsomes: qHTS cell viability counter screen (AID 1963579); also: nearly all actives have a fitted effect of over 45% in size; also: potency is read from the fitted curve at half-maximal effect
Summary of the method: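 Tox21 library compounds, delivered from DMSO stocks, were tested on p53RE-bla cells together with 0.5 mg/mL human liver microsomes and 0.5 mg/mL NADPH (final) over 16 h at 37 C; CellTiter-Glo luminescence served as the cytotoxicity measure.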

[8] = p53 small molecule agonists, cell-based qHTS assay with rat liver microsomes: qHTS cell viability counter screen (AID 1963580); also: nearly all actives have a fitted effect of over 45% in size
Summary of the method: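 After the beta-lactamase ratio was read, CellTiter-Glo was added to the same wells and luminescence measured at 30 min; cells had been treated 16 h at 37 C with compounds, rat liver microsomes and NADPH (0.5 mg/mL final each).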

[9] = p53 small molecule agonists, cell-based qHTS assay: qHTS cell viability counter screen (AID 1963581); also: nearly all actives have a fitted effect of over 45% in size
Summary of the method: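 ATP content measured by luminescence in HCT-116 p53RE-bla cells treated 16 h at 37 C, same wells as the reporter screen.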

[10] = p53 small molecule agonists, cell-based qHTS assay (AID 1963582; active = well fitted activation curve with a large enough effect in the signal ratio in the repeat runs, not every such curve was filed as active; the % refers to the signal ratio)
Summary of the method: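 16 h compound exposure (37 C) of p53 response element–bla cells, preceded by 5 h recovery at 37 C/5% CO2; read-out via LiveBLAzer B/G FRET substrate, 2 h RT, fluorescence intensity.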

[11] = target: 5-hydroxytryptamine receptor 2A (Homo sapiens) (UniProt P28223); experiment: 5-hydroxytryptamine receptor 2A (HTR2A) small molecule antagonists, cell-based qHTS assay (AID 1963586); also: nearly all actives have a fitted effect of over 45% in size
Summary of the method: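 CHO cells stably expressing human HTR2A were plated for 18 h at 37 C, then loaded with calcium dye for 1 h. Compounds were preincubated 5 min at room temperature before DOI (4 nM solution) was added. Kinetic fluorescence was read for 3 min.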

[12] = target: 5-hydroxytryptamine receptor 2A (Homo sapiens) (UniProt P28223); experiment: 5-hydroxytryptamine receptor 2A (HTR2A) small molecule agonists, cell-based qHTS assay (AID 1963587); also: nearly all actives have a fitted effect of over 30% in size
Summary of the method: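 CHO cells stably expressing human HTR2A, plated 18 h, loaded with calcium dye 1 h at 37 C. Agonist mode: compounds added and intracellular calcium fluorescence recorded kinetically for 2 min at 1 sec intervals.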

[13] = target: Muscarinic acetylcholine receptor M1 (Homo sapiens) (UniProt P11229); experiment: Cholinergic receptor muscarinic 1 (CHRM1) small molecule antagonists, cell-based qHTS assay (AID 1963588); also: nearly all actives have a fitted effect of over 40% in size
Summary of the method: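 Compounds were tested at 15 concentrations in three independent runs. Dye-loaded CHRM1-CHO cells were exposed 5 min at room temperature before stimulation by acetylcholine added at 50nM. Intracellular calcium was read kinetically on FDSS for 3 min.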

[14] = target: Muscarinic acetylcholine receptor M1 (Homo sapiens) (UniProt P11229); experiment: Cholinergic receptor muscarinic 1 (CHRM1) small molecule agonists, cell-based qHTS assay (AID 1963589); also: nearly all actives have a fitted effect of over 35% in size
Summary of the method: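 Homogeneous fluorescence calcium flux, agonist mode. Human M1-expressing CHO cells; compound dosed at 15 concentrations, three independent runs; signal sampled every 1 sec.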

[15] = cAMP Responsive Elements (CRE) small molecule antagonists, cell-based qHTS assay (AID 1963591; active = well fitted inhibition curve with a large enough effect in the signal ratio in the repeat runs, not every such curve was filed as active; the % refers to the signal ratio)
Summary of the method: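 First, CRE-bla HEK293T cells settled 18 h at 37 C. Next, compound and 0.25 uM final NKH477 were applied for 3 h. Last, LiveBLAzer B/G substrate was loaded for 2 h at room temperature.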

[16] = target: Beta-2 adrenergic receptor (Homo sapiens) (UniProt P07550); experiment: Adrenergic beta2 receptor (ADRB2) small molecule antagonists, cell-based qHTS assay (AID 1963592); also: series mostly up to about 92 µM; nearly all actives have a fitted effect of over 50% in size
Summary of the method: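 Assay format: CHO-ADRB2 cells, 18-20hr seeding at 37C/5% CO2, then compound plus 1nM isoproterenol agonist mix for 0.5hr RT. Homogeneous time-resolved fluorescence cAMP detection after 1hr, expressed as 665/615 nm ratio.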

[17] = target: Beta-2 adrenergic receptor (Homo sapiens) (UniProt P07550); experiment: Adrenergic beta2 receptor (ADRB2) small molecule agonists, cell-based qHTS assay (AID 1963593);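 also: CHO cells stably overexpressing human ADRB2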
Summary of the method: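 CHO cells stably over-expressing ADRB2 were plated overnight at 37C, then dosed with compounds plus a stimulation mix containing 100uM IBMX and 25uM Ro-20-1724 for 0.5hr at room temperature. cAMP was measured by HTRF competition, 1hr.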

[18] = target: D(2) dopamine receptor (Homo sapiens) (UniProt P14416); experiment: Dopamine D2 receptor (DRD2) small molecule agonists, cell-based qHTS assay (AID 1963594); also: nearly all actives have a fitted effect of over 35% in size
Summary of the method: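 HEK293 cells stably expressing human DRD2, pre-treated with PDE inhibitor Ro20-1724 (0.1 mM final) and compound 10 min at room temperature, then stimulated with NKH477 (200nM […]) for 30 min. cAMP read by HTRF (665/620 nm).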

[19] = target: D(2) dopamine receptor (Homo sapiens) (UniProt P14416); experiment: Dopamine D2 receptor (DRD2) small molecule antagonists, cell-based qHTS assay (AID 1963595; active = well fitted inhibition curve with a large enough effect in the signal ratio in the repeat runs, with a control signal flat; the % refers to the signal ratio)
Summary of the method: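 HEK293 cells stably expressing DRD2 were preincubated with 0.1 mM Ro20-1724, then with compound for 10 min at room temperature. Cells were stimulated with 200 nM NKH477 plus 12 nM quinpirole for 30 min, and cAMP was read by HTRF.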

[20] = cAMP Responsive Elements (CRE) small molecule agonists, cell-based qHTS assay (AID 1963590)
Summary of the method: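 HEK 293T cells stably bearing CRE-bla were plated at 2,000 cells per well and rested 18 h. Compounds, positive controls or DMSO were added for 3 h at 37 C. LiveBLAzer B/G substrate was then loaded for 2 h at room temperature.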

Measured: Potency

Sequence of Beta-2 adrenergic receptor (Homo sapiens) (P07550 whole entry, looked up): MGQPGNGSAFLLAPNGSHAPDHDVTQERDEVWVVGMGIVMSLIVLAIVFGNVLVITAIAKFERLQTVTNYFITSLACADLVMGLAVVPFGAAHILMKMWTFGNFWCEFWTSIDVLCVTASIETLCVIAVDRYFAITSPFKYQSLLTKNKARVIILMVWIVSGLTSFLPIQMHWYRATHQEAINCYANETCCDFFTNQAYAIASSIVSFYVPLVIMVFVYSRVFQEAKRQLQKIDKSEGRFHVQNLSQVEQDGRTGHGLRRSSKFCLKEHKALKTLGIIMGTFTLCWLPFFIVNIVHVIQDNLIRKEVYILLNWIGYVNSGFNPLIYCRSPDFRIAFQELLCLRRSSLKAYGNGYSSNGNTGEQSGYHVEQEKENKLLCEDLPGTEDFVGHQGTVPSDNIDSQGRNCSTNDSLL
Sequence of 5-hydroxytryptamine receptor 2A (Homo sapiens) (P28223 whole entry, looked up): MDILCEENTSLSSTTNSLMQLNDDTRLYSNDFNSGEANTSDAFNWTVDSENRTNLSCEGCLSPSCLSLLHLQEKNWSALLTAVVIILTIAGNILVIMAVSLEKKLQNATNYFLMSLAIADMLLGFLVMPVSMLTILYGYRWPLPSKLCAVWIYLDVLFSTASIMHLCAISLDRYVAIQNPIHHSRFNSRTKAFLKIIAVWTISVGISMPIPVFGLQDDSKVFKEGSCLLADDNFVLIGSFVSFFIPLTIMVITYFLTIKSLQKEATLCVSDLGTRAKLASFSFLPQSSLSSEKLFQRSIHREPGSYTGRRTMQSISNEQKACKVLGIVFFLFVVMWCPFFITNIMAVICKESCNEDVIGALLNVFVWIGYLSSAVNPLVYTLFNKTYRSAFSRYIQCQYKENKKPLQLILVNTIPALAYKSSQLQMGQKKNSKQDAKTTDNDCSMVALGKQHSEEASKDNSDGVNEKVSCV
Sequence of Muscarinic acetylcholine receptor M1 (Homo sapiens) (P11229 whole entry, looked up): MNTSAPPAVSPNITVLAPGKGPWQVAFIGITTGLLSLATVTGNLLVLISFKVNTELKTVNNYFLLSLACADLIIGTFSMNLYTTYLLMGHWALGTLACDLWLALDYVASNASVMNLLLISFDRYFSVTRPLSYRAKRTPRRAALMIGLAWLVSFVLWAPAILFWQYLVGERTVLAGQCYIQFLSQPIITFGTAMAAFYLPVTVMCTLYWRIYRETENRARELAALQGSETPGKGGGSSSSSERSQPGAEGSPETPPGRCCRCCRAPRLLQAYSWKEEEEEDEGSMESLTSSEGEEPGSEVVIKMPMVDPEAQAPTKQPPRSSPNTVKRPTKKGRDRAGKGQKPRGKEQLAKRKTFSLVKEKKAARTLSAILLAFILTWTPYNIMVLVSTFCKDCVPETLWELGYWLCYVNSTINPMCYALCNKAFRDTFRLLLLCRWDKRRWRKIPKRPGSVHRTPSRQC
Sequence of D(2) dopamine receptor (Homo sapiens) (P14416 whole entry, looked up): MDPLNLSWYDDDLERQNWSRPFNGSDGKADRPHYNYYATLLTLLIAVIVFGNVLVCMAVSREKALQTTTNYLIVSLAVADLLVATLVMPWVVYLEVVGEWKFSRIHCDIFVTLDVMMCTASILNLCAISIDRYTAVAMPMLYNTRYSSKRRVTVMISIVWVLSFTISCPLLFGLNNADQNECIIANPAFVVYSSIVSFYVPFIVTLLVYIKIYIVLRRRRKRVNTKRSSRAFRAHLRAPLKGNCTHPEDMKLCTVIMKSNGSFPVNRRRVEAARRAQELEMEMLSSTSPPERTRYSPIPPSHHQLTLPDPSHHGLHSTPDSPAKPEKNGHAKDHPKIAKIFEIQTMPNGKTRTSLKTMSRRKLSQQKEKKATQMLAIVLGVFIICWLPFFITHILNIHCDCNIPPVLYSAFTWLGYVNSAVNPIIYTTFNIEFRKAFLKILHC
Sequence of KiSS-1 receptor (Homo sapiens) (Q969F8 whole entry, looked up): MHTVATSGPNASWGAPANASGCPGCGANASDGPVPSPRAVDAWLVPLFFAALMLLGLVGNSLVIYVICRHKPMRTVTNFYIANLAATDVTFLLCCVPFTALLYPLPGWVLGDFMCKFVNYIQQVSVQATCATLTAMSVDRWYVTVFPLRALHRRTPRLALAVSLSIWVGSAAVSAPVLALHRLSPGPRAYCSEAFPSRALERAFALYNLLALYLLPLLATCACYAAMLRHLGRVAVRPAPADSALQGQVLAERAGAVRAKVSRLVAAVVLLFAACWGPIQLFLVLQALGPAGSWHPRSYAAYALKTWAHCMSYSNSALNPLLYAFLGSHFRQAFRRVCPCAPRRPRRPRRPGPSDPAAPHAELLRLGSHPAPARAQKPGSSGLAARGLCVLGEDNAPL

NC(=O)NC1N=C([O][Al])NC1=O (stereo unspecified)
not listed: [20]
inactive: all other assays above

COC(=O)c1cc(S(N)(=O)=O)ccc1OC
not listed: [17] | [19] | [20]
inactive: all other assays above

FC(F)(F)C(F)(F)C(F)(F)C(F)(F)C(F)(F)C(F)(F)CCI
not listed: [9] | [19]
inactive: all other assays above

O=S(=O)(O)CCS
not listed: [11] | [12] | [13] | [14] | [19]
inactive: all other assays above

[O]=[Zr]
not listed: [12]
inactive: all other assays above

COC(=O)CCC(=O)O
not listed: [10]
inactive: all other assays above

O=C1C=CC(=O)O1
not listed: [16] | [19] | [20]
inactive: all other assays above

C[C@@H]1CCN(C(=O)[C@H](CCCN=C(N)N)NS(=O)(=O)c2cccc3c2NC[C@H](C)C3)[C@@H](C(=O)O)C1
not listed: [8] | [9] | [15] | [17]
inactive: all other assays above

CCCC(=O)c1ccccc1
not listed: [6] | [17]
inactive: all other assays above

C=C1C[C@H]2[C@@H]3C=C(C)C4=CC(=O)CC[C@]4(C)[C@H]3CC[C@]2(C)[C@@]1(OC(C)=O)C(C)=O
not listed: [8] | [15] | [17] | [20]
inactive: all other assays above

Nc1cc(=O)[nH]c(N)n1
not listed: [8] | [17]
inactive: all other assays above

O=C1OC(=O)C2CC=CCC12 (stereo unspecified)
not listed: [9]
inactive: all other assays above

C=CCCC(=O)/C=C/C1C(C)=CCCC1(C)C (stereo unspecified)
active: [2] 54.5 µM
not listed: [6]
inactive: all other assays above

c1ccc2sc(SSN3CCOCC3)nc2c1
active: [1] 30.6 µM | [2] 24.3 µM
not listed: [5] | [6] | [10] | [12]
inactive: all other assays above

CC/C=C\C/C=C\C/C=C\CCCCCCCC(=O)O
active: [2] 60.6 µM and 54.5 µM
inactive and 20.4 µM (active): [7]
not listed: [5] | [6] | [10] | [15] | [20]
inactive: all other assays above
